697 NFkB inh – inhibitors of the PMA/ionomycin-induced NF-kB reporter in 697 B cells. inhibition, % at 4 µM. AID 435022. 0.33% of 330,000 active. 697 B-cell NF-kB luciferase reporter, 16 h; in the data active = inhibition above about 35%
Mdm2-MdmX inh – inhibitors of human Mdm2/MdmX interaction; O15151+Q00987; SaOS-2 split-luciferase Mdm2/MdmX complementation, luminescence; inhibition, % at 8 µM; 3% of 330,000 active; AID 485346;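 active = inhibition of at least 50% at 8 µM in the primary screen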
Target sequence (O15151 whole entry, looked up): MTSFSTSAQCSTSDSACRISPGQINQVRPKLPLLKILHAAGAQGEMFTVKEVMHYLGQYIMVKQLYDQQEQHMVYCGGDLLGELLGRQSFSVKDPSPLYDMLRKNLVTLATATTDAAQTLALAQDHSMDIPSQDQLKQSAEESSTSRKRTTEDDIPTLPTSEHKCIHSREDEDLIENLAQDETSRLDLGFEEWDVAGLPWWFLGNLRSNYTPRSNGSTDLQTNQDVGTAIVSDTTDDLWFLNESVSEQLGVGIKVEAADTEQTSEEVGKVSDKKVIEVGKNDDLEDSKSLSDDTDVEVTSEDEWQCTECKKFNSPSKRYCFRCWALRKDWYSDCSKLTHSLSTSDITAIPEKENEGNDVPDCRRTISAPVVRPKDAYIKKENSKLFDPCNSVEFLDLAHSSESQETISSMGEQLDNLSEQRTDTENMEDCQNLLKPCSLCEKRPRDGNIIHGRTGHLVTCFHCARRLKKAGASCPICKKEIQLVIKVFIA
Target sequence (Q00987 whole entry, looked up): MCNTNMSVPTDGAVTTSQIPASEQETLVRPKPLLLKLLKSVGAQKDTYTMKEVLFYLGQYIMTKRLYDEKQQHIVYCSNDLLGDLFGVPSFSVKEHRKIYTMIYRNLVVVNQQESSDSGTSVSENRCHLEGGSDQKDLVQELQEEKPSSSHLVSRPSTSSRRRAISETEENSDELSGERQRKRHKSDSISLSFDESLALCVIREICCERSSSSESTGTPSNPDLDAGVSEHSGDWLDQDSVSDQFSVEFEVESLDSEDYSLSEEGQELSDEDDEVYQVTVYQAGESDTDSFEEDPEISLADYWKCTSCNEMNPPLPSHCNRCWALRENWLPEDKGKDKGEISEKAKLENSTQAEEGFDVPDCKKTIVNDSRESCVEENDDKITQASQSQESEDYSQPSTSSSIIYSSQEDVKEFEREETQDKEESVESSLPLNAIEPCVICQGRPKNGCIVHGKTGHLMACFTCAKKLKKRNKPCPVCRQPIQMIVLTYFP
aSyn UTR inh – MLPCN primary screen, SNCA 5' untranslated region. alpha-synuclein 5'UTR reporter, inhibitor activity. inhibition, % (tested at 7.5 µM). 0.82% of 300,000 active. AID 1813; in the data active = inhibition above about 60%;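 also: H4 neuroglioblastoma cells stably carrying SNCA 5'UTR luciferase fusion; 0% = DMSO wells and 100% = positive control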
CSC inhib – blocks cancer stem cells; 1.1% of 300,000 active; cancer stem cell-like cells viability, luminescence; AID 2717; inhibition, % at 7.5 µM; in the data active = inhibition above about 75%; tested in HMLE shEcad cells
Gli-Sufu antag – antagonists of Gli-Sufu signaling | Sufu-KO-LIGHT fibroblasts, Gli luciferase reporter luminescence | AID 588413 | inhibition, % at 5 µM | 0.74% of 340,000 active;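 active = inhibition above about 55%, limit read from the data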;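 also: 0% = DMSO-treated cells and 100% = wells with medium but no cells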
Jurkat NFkB inh – lowers PMA/ionomycin-induced NF-kB signal in Jurkat cells; AID 435003; inhibition, % at 4 µM; 0.53% of 330,000 active; PMA/ionomycin-induced NF-kB luciferase reporter, luminescence; in the data active = inhibition above about 50%
The depositor's hits bear a star; . = no result shown. In the library only some 4.5% were active in any assay of this set; here they are far more common.

SMILES	697 NFkB inh	Mdm2-MdmX inh	aSyn UTR inh	CSC inhib	Gli-Sufu antag	Jurkat NFkB inh
O=C(Nc1ccc(N2CCCC2)cc1)C(c1ccccc1)c1ccccc1	7.6	29.0	6.0	-3.8	-25.7	4.0
CC(NC(=O)C1CCC(C(=O)NC(C)c2ccccc2)CC1)c1ccccc1 (stereo not drawn)	-12.2	6.0	6.7	110.0*	44.6	18.5
Cc1ccc(-c2nc(CS(=O)CC(=O)NCc3ccc4c(c3)OCO4)c(C)o2)cc1 (stereo not drawn)	0.2	35.5	-2.8	75.7*	-1.6	21.3
O=C(Nc1cccc(NC(=O)c2ccc([N+](=O)[O-])o2)c1)c1ccco1	11.4	19.9	-65.7	86.7*	6.3	35.6
Cc1cc(NC(=O)c2cc(-c3ccncc3)nc3ccccc23)ccc1Br	-18.3	44.0	.	86.2*	2.6	28.3
COC1CCCN(Cc2cn(C)nc2-c2ccc(Oc3ccccc3)cc2)C1 (stereo not drawn)	-14.2	5.5	6.2	-6.3	2.0	-8.6
Cc1noc(C)c1CSCC(=O)Nc1cccc(C(F)(F)F)c1	-3.0	-4.5	.	7.0	7.7	-12.7
CCCn1c(SC(C)C(=O)N2CCOCC2)nc2ccc(Br)cc2c1=O (stereo not drawn)	12.6	13.6	10.6	6.1	9.0	1.9
COC(=O)Nc1nc2ccc(C(=O)c3ccc(F)cc3)cc2[nH]1	.	.	99.2*	60.6	.	.
N#C/C(=C\c1cn(Cc2cccc(F)c2)c2ccccc12)C(=O)NCc1ccco1	11.4	43.1	64.5*	39.5	-10.5	4.2
O=C(c1nn2c(C(F)(F)F)cc(-c3cccs3)nc2c1Cl)N1CCCc2ccccc21	5.8	30.9	77.7*	18.1	5.8	2.9
CC(=O)c1ccc(-c2cc([C@H]3[C@H]4C=CC[C@@H](C)[C@@H]4C(=O)N3Cc3ccccc3)ccc2F)cc1	6.5	15.6	13.5	114.6*	27.9	-9.7
N#Cc1c(-c2ccccc2F)cc(C2CC2)nc1SCC(=O)c1cccs1	-30.4	-20.5	23.7	.	-11.9	-2.2
CC(C)c1ccc(/C=N/NC(=O)c2cccc(Cl)c2)cc1	.	.	-238.4	90.5*	-91.1	.
Cc1ccc(N2CCN(S(=O)(=O)c3ccc4c(c3)n(C)c(=O)c(=O)n4C)CC2C)cc1 (stereo not drawn)	3.9	10.9	12.3	-2.6	3.9	6.4
CCOC(=O)c1[nH]c(C)c(C(=O)OCC)c1C	-11.8	-1.4	-3.9	-5.1	-3.9	-14.1
Cc1cc(C)cc(NC(=O)Nc2ccc(-n3ccc(C(F)(F)F)n3)cc2)c1	-0.9	36.7	-77.0	104.1*	-2.1	-25.9
Cc1c(N/C(=N/S(=O)(=O)c2ccccc2)c2ccc(Cl)cc2)c(=O)n(-c2ccccc2)n1C	-13.5	-3.6	6.9	10.3	-9.3	6.7
Cc1ccc(-n2nc3ccc(N)cc3n2)cc1	-80.3	-148.7	23.5	17.3	-42.6	-105.5
NCCOc1ccc(C23CC4CC(CC(C4)C2)C3)cc1	-26.4	29.9	81.0*	-9.7	-18.5	-51.4
Cc1ccc(NC(=O)CCSc2ccccn2)cc1	-12.2	-126.9	-145.0	-12.9	-45.0	-116.4
CNc1cccnc1C=NNC(N)=S	.	.	.	.	84.5*	.
CC(C)C(=O)NC(Nc1cc(C(F)(F)F)ccc1Cl)C(Cl)(Cl)Cl (stereo not drawn)	2.5	28.6	9.8	.	4.4	-22.4
Cc1ccnc(NS(=O)(=O)c2ccc(NC(=O)COc3ccccc3)cc2)n1	6.0	-25.4	68.4*	-22.4	4.5	2.4
ON=C1C2CC=C(c3ccccc3)C1CCC2 (stereo not drawn)	.	.	.	.	-5.8	.
SMILES	697 NFkB inh	Mdm2-MdmX inh	aSyn UTR inh	CSC inhib	Gli-Sufu antag	Jurkat NFkB inh
Cc1ccc(C(=O)C(C)OC(=O)c2ccc(Cl)nc2)cc1 (stereo not drawn)	0.0	12.9	-16.1	-14.0	-8.5	-1.6
COc1ccc(N2C(N)=NC(N)=NC2(C)C)cc1	.	.	81.4*	-15.0	13.1	.
COC(=O)CNC(=O)CN(c1ccc(OC)cc1OC)S(=O)(=O)c1ccccc1	14.2	9.5	.	-9.3	-9.0	0.5
CC(=O)N(C1=C(N)C(=O)c2ccccc2C1=O)c1ccccc1	7.7	9.0	78.2*	-0.2	-10.5	4.3
COc1ccc(C(c2c(O)ccc3ccccc23)N2CCOCC2)c(OC)c1 (stereo not drawn)	-80.6	-28.5	-55.4	100.8*	-23.9	-79.1
CN(C)CCNC(=O)c1sc2nc(-c3ccccc3)cc(C(F)(F)F)c2c1N	-7.8	38.3	4.0	77.6*	8.8	-13.9
CCCOc1ccc(-c2nnc(-c3ccco3)o2)cc1	-223.3	-82.3	64.7*	0.4	-96.7	-73.1
CSc1nnc(NC(=O)c2ccc3c(c2)OCO3)s1	-120.9	41.8	81.4*	3.9	-29.0	1.6
NC(=O)C1CCN(C2=C(NS(=O)(=O)c3ccc(Br)cc3)C(=O)c3ccccc3C2=O)CC1	0.1	12.4	19.9	1.3	11.7	-1.6
Cc1ccc(C(=O)N/N=C\c2ccc(-c3ccc(Cl)c(Cl)c3)o2)cn1	-14.4	23.7	-65.7	75.9*	-10.2	18.1
COc1cc2c(cc1NC(=O)CSc1nnc(Cc3cccs3)n1C)oc1ccccc12	0.3	20.9	-10.2	-8.8	7.2	5.6
COCCOC(=O)c1cc(C(=O)c2cc(Cl)ccc2O)coc1=N	0.0	4.0	-8.4	.	-0.6	-7.1
COc1cc2cnc(C3=CCCCC3)cc2cc1OC	-0.2	2.5	.	-8.3	31.5	10.7
O=S(=O)(NCC(c1ccc2c(c1)OCO2)N1CCN(c2ccccc2)CC1)c1ccccc1 (stereo not drawn)	2.8	-6.6	10.9	3.7	-1.3	0.3
COc1ccc(OC)c(NC(=O)CC(NCCC2=CCCCC2)C(=O)O)c1 (stereo not drawn)	.	.	-2.6	.	.	.
Cc1nc2scc(C)n2c(=O)c1S(=O)(=O)Nc1ccc(N2CCOCC2)c(Cl)c1	-58.3	22.1	10.2	0.9	71.4*	18.9
Cc1ccc2nc(NC(=O)[C@H](C)N3C(=O)C4CC=CCC4C3=O)sc2c1 (stereo partly drawn)	1.0	5.8	62.8*	-1.2	-51.1	-19.4
Cc1cc(O)c(NC(=S)NC(=O)c2ccc(-c3ccc(Cl)cc3)o2)cc1C	-26.7	25.8	-12.9	4.6	-1.3	-13.2
Oc1ccccc1C1CCCCC1c1ccccc1 (stereo not drawn)	.	.	-10.0	75.6*	7.9	.
CC(=O)OCC(=O)NCC(=O)c1c[nH]c2ccccc12	12.8	22.1	-7.5	-11.0	-1.3	4.0
COc1ccc(C2=Nn3c(nnc3-c3ccccc3OC)SC2)cc1OC	.	.	107.0*	-2.5	47.1	.
COc1cc(OC)cc(-c2sc3ccc(OC)cc3c2-c2ccc(O)cc2)c1	-16.2	20.2	.	136.1*	5.6	-13.0
